# Results published in PMC7862700, “An all-to-all approach to the identification of sequence-specific readers for epigenetic DNA modifications on cytosine”.
# Key:
# Experiment in all cases: DAPPL (digital affinity profiling via proximity ligation, sequencing); 10 mM Tris-HCl pH 7.5, 50 mM NaCl, 1 mM DTT, 4% glycerol, room temperature, 30 min; GST-TFs on glutathione beads, 16-mer random dsDNA library, 0.1% formaldehyde crosslink after washing; high values mean tight binding
# [1] = target: T1, FLI1 (Homo sapiens, UniProt Q01543 1-452); settings: protein: recombinant; tags: N-terminal GST; dsDNA, one strand shown
# T1 sequence: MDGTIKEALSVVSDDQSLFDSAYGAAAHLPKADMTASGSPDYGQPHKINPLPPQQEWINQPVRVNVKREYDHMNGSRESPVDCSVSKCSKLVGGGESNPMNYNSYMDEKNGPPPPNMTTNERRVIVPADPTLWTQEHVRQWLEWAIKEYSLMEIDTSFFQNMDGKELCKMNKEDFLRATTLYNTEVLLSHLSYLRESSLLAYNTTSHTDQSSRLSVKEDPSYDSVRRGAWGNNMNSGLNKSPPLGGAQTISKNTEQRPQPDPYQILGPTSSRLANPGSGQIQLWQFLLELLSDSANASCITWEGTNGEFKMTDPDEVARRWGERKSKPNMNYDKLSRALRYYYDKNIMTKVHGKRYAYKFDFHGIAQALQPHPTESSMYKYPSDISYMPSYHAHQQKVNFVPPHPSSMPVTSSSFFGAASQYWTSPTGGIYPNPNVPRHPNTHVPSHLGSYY
# In short: (§1)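 Each value of binding signal is a hexamer's read frequency for a factor divided by the same hexamer's frequency in the tag-only sample. Barcoded, bead-captured GST fusions of human transcription factors made in yeast were pooled with that sample and incubated with 200 nmole of a random double-stranded 16-mer DNA library in Tris/NaCl/DTT/glycerol buffer at room temperature for 30 min. Washing, 0.1% formaldehyde crosslinking, proximity ligation, PCR and Illumina NextSeq500 sequencing followed.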
# [2] = target: T2, ELK1 (Homo sapiens, UniProt P19419 1-428); settings: protein: recombinant; tags: N-terminal GST; dsDNA, one strand shown
# T2 sequence: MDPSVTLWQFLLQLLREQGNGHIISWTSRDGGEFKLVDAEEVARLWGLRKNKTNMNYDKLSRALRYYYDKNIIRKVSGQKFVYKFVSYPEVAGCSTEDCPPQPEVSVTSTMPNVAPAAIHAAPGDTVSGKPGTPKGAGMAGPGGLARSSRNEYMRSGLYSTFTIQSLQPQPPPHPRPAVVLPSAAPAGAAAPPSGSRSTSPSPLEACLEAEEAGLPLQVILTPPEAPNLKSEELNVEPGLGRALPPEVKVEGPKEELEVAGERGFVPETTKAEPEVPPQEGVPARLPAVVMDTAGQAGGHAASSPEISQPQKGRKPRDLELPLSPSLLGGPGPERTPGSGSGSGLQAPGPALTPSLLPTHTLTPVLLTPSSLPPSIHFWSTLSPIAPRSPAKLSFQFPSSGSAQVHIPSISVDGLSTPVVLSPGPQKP
# In short: as §1
# [3] = target: T3, GABPA (Homo sapiens, UniProt Q06546 1-454); settings: protein: recombinant; tags: N-terminal GST; dsDNA, one strand shown
# T3 sequence: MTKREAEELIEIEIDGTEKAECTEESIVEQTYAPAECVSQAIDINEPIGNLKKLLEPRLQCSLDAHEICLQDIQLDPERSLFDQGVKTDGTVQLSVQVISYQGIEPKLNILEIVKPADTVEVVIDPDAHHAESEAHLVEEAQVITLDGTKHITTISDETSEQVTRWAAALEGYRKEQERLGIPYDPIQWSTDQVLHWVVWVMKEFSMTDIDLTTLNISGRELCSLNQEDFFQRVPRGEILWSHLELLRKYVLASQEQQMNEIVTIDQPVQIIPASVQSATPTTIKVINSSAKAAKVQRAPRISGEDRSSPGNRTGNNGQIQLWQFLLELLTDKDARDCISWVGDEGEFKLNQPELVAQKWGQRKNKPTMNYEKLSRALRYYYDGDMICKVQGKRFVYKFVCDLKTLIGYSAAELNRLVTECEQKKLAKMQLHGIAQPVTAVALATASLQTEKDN
# In short: as §1
# [4] = target: T4, ERG (Homo sapiens, UniProt P11308 1-479); settings: protein: recombinant; tags: N-terminal GST; dsDNA, one strand shown
# T4 sequence: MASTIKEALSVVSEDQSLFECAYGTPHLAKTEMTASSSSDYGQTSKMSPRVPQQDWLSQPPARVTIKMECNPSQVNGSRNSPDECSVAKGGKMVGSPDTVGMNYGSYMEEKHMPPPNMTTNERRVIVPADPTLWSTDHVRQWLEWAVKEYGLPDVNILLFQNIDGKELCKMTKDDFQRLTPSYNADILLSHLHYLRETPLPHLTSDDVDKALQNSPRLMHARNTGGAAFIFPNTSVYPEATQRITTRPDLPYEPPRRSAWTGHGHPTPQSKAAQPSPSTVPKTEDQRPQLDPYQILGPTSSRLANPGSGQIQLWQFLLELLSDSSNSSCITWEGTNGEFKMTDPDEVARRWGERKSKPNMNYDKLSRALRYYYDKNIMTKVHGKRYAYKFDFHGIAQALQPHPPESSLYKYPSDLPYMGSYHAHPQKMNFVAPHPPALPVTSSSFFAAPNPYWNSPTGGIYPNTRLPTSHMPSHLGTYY
# In short: as §1
# [5] = target: ELF1 (Homo sapiens, UniProt P32519 1-619); settings: protein: recombinant; tags: N-terminal GST; dsDNA, one strand shown
# In short: as §1
# [6] = target: T5, EHF (Homo sapiens, UniProt Q9NZC4 1-300); settings: protein: recombinant; tags: N-terminal GST; dsDNA, one strand shown
# T5 sequence: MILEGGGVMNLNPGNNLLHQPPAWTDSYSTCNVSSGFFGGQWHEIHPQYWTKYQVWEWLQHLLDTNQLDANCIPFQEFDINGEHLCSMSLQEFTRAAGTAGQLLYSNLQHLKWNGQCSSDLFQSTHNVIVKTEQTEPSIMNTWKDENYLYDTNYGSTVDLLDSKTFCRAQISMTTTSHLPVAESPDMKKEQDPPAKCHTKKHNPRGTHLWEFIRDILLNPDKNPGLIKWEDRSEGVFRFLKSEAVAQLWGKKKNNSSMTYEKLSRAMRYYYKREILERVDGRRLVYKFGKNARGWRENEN
# In short: as §1
# [7] = target: SPI1 (Homo sapiens, UniProt P17947 1-270); settings: protein: recombinant; tags: N-terminal GST; dsDNA, one strand shown
# In short: as §1
# [8] = target: SPIB (Homo sapiens, UniProt Q01892 1-262); settings: protein: recombinant; tags: N-terminal GST; dsDNA, one strand shown
# In short: as §1
# [9] = target: T6, ELK3 (Homo sapiens, UniProt P41970 1-407); settings: protein: recombinant; tags: N-terminal GST; dsDNA, one strand shown
# T6 sequence: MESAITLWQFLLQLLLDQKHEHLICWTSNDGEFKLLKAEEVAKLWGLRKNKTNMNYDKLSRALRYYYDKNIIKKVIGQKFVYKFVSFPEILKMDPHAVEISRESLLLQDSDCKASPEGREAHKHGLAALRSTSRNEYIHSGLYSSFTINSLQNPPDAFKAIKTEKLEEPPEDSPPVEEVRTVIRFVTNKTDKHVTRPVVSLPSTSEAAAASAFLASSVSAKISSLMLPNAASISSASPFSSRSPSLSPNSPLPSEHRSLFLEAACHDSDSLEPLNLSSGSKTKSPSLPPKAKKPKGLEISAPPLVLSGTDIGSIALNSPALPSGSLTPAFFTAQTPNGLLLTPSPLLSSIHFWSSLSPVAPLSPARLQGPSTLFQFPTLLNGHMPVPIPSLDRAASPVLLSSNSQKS
# In short: as §1
# [10] = target: T7, FEV (Homo sapiens, UniProt Q99581 1-238); settings: protein: recombinant; tags: N-terminal GST; dsDNA, one strand shown
# T7 sequence: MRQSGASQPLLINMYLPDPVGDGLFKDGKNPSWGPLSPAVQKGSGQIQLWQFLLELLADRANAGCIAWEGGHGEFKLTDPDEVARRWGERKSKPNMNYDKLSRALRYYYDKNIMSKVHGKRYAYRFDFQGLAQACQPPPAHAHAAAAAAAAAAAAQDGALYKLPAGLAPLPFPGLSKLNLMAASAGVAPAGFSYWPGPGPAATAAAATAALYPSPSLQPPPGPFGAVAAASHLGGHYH
# In short: as §1
# [11] = target: ETV5 (Homo sapiens, UniProt P41161 1-510); settings: protein: recombinant; tags: N-terminal GST; dsDNA, one strand shown
# In short: as §1
# [12] = target: HSF1 (Homo sapiens, UniProt Q00613 1-529); settings: protein: recombinant; tags: N-terminal GST; chain copies: 3; dsDNA, one strand shown
# In short: as §1
# [13] = target: T8, SPIC (Homo sapiens, UniProt Q8N5J4 1-248); settings: protein: recombinant; tags: N-terminal GST; dsDNA, one strand shown
# T8 sequence: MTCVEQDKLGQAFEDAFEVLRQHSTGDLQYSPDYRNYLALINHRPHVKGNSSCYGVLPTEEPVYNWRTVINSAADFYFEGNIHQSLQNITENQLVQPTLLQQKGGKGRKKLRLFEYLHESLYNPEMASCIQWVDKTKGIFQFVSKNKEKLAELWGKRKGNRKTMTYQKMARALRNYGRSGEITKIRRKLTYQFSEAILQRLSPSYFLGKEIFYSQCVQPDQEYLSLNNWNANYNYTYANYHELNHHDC
# In short: as §1
# [14] = target: ELF4 (Homo sapiens, UniProt Q99607 1-663); settings: protein: recombinant; tags: N-terminal GST; dsDNA, one strand shown
# In short: as §1
# [15] = target: T9, ELK4 (Homo sapiens, UniProt P28324-2 1-405); settings: protein: recombinant; tags: N-terminal GST; dsDNA, one strand shown
# T9 sequence: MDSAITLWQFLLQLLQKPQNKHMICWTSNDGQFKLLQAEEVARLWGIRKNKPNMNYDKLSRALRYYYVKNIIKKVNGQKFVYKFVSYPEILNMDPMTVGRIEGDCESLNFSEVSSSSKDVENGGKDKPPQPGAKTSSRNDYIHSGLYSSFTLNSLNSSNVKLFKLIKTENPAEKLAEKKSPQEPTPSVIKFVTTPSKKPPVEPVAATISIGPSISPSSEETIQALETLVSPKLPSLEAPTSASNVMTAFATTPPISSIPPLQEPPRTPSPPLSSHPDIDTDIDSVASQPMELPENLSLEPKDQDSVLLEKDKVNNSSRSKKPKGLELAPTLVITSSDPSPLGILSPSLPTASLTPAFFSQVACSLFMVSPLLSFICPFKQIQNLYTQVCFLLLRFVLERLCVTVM
# In short: as §1
# [16] = target: T10, ETV2 (Homo sapiens, UniProt O00321 1-342); settings: protein: recombinant; tags: N-terminal GST; dsDNA, one strand shown
# T10 sequence: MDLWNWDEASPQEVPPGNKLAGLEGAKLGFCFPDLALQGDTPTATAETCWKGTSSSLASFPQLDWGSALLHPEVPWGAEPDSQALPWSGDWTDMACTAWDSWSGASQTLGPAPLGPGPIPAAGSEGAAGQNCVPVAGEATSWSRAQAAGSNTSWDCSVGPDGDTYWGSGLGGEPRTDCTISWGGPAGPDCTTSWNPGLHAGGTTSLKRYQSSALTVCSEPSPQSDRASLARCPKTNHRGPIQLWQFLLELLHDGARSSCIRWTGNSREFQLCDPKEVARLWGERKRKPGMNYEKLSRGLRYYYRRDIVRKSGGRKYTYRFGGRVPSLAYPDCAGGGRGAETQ
# In short: as §1
# [17] = target: T11, ELF3 (Homo sapiens, UniProt P78545 1-371); settings: protein: recombinant; tags: N-terminal GST; dsDNA, one strand shown
# T11 sequence: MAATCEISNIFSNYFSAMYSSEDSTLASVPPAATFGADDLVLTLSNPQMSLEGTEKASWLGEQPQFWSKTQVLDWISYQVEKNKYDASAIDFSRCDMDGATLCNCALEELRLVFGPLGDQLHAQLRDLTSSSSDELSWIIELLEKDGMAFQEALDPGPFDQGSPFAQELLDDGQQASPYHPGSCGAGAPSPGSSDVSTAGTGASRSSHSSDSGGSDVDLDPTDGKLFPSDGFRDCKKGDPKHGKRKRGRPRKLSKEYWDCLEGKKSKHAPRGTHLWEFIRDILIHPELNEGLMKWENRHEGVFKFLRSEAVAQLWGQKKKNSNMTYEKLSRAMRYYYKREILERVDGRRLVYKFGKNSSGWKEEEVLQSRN
# In short: as §1
# [18] = target: CRX (Homo sapiens, UniProt O43186 1-299); settings: protein: recombinant; tags: N-terminal GST; dsDNA, one strand shown
# In short: as §1
# [19] = target: ETV1 (Homo sapiens, UniProt P50549 1-477); settings: protein: recombinant; tags: N-terminal GST; dsDNA, one strand shown
# In short: as §1
# Sequence of ETV5 (P41161 whole entry): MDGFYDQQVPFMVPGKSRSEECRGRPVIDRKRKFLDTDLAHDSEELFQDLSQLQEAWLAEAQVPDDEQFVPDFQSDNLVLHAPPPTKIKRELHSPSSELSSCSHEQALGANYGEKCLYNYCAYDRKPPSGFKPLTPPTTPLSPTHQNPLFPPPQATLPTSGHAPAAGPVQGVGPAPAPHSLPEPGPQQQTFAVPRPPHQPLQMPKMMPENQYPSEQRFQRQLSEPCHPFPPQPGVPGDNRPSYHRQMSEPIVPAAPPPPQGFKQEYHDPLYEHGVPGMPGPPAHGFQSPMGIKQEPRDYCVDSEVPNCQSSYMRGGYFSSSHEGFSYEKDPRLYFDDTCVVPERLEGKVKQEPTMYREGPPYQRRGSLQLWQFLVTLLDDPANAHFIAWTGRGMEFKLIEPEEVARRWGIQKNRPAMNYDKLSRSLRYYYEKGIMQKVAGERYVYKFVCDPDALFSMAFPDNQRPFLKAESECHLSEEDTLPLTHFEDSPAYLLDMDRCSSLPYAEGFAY
# Sequence of HSF1 (Q00613 whole entry): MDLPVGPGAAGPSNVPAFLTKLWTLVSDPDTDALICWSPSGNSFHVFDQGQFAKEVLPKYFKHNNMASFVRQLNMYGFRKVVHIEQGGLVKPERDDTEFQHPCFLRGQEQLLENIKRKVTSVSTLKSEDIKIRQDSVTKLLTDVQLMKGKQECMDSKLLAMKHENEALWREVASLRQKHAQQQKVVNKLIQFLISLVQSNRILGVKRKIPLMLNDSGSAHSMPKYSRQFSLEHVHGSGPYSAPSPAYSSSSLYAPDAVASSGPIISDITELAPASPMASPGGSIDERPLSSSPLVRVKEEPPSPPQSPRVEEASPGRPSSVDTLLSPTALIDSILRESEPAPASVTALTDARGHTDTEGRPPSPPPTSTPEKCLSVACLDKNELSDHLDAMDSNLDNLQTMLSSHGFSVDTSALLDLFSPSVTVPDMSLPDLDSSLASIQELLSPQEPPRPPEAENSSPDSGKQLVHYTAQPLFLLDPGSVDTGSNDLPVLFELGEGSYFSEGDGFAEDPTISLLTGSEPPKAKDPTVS
# Sequence of ELF4 (Q99607 whole entry): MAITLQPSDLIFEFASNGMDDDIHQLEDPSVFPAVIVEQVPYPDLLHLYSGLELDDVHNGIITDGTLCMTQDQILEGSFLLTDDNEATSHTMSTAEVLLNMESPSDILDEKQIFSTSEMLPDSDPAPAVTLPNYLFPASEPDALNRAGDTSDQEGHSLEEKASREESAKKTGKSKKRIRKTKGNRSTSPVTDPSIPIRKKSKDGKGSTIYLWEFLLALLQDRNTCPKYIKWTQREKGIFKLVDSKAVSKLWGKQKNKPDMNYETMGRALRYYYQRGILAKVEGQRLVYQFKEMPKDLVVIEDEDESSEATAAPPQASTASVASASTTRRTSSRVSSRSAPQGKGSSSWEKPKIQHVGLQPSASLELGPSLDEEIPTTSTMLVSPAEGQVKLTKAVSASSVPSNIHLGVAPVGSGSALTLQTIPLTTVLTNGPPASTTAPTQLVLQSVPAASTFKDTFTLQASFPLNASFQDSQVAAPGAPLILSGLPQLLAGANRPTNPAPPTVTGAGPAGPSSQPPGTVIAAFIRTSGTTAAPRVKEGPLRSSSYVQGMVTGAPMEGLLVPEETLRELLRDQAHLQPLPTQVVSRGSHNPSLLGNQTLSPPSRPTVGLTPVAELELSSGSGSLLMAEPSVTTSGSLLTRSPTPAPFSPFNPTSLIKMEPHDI
# Sequence of CRX (O43186 whole entry): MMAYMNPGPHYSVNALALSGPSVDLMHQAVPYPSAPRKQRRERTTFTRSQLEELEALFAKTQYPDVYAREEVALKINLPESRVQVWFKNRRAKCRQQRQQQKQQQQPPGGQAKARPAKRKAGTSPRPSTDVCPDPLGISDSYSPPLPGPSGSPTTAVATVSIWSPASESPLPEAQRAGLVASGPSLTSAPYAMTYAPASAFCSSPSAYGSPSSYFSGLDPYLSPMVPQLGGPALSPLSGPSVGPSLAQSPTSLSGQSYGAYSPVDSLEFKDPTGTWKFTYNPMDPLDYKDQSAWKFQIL
# Sequence of ELF1 (P32519 whole entry): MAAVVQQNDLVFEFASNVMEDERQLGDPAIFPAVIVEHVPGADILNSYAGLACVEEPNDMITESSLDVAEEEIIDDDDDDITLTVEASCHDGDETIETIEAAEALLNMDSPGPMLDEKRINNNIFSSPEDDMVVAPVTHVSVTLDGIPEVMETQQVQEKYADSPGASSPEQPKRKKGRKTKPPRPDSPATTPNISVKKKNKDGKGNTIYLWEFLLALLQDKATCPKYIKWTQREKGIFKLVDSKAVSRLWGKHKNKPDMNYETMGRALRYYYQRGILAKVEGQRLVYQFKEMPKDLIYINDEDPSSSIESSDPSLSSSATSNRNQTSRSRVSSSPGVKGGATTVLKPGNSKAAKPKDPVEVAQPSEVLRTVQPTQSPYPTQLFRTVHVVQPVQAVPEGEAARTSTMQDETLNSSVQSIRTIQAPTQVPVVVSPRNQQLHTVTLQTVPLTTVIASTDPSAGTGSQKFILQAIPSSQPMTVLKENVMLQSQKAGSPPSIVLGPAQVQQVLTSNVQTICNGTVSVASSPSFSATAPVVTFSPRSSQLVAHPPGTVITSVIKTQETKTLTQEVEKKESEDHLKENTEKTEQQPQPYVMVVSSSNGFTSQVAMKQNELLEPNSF
# Sequence of ETV1 (P50549 whole entry): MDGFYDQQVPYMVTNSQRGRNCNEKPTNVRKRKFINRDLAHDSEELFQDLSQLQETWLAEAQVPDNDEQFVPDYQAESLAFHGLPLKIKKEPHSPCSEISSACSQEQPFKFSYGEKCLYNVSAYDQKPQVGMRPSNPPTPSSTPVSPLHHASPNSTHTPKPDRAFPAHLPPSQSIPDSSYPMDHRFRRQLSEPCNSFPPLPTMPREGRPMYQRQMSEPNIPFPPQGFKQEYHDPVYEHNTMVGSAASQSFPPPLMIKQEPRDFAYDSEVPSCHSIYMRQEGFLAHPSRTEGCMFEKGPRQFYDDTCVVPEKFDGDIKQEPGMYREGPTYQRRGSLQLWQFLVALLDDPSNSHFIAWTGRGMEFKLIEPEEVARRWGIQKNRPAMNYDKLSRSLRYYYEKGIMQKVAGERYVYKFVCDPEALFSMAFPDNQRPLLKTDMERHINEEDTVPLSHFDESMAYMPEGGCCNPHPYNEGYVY
# Sequence of SPIB (Q01892 whole entry): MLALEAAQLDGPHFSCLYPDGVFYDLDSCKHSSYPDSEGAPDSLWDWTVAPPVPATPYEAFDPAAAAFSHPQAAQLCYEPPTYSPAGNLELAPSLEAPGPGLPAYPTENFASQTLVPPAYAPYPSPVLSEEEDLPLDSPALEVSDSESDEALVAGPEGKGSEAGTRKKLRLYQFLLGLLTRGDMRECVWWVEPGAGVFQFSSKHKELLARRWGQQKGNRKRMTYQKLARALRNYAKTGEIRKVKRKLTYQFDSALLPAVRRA
sequence,measurement,setting,value
CTACGG,binding signal,[1],"1.19 fold enrichment (6-mer frequency, TF over GST control)"
same,binding signal,[2],"1.27 fold enrichment (6-mer frequency, TF over GST control)"
same,binding signal,[3],"1.22 fold enrichment (6-mer frequency, TF over GST control)"
same,binding signal,[4],"1.21 fold enrichment (6-mer frequency, TF over GST control)"
same,binding signal,[5],"1.29 fold enrichment (6-mer frequency, TF over GST control)"
same,binding signal,[6],"1.31 fold enrichment (6-mer frequency, TF over GST control)"
same,binding signal,[7],"1.24 fold enrichment (6-mer frequency, TF over GST control)"
same,binding signal,[8],"1.28 fold enrichment (6-mer frequency, TF over GST control)"
same,binding signal,[9],"1.24 fold enrichment (6-mer frequency, TF over GST control)"
same,binding signal,[10],"1.28 fold enrichment (6-mer frequency, TF over GST control)"
same,binding signal,[11],"1.21 fold enrichment (6-mer frequency, TF over GST control)"
same,binding signal,[12],"1.03 fold enrichment (6-mer frequency, TF over GST control)"
same,binding signal,[13],"1.08 fold enrichment (6-mer frequency, TF over GST control)"
same,binding signal,[14],"1.22 fold enrichment (6-mer frequency, TF over GST control)"
same,binding signal,[15],"1.37 fold enrichment (6-mer frequency, TF over GST control)"
same,binding signal,[16],"1.29 fold enrichment (6-mer frequency, TF over GST control)"
same,binding signal,[17],"1.38 fold enrichment (6-mer frequency, TF over GST control)"
same,binding signal,[18],"1.08 fold enrichment (6-mer frequency, TF over GST control)"
same,binding signal,[19],"1.34 fold enrichment (6-mer frequency, TF over GST control)"
